The whole screen tested about 290,000 compounds, of which about 3,300 (1.1%) were called active. The entries come from a sample that favours actives as a whole. A number with no mark means an inactive call. No stated cut-off is given here; in the data, active means binding response below about 67% or above about 130%; inconclusive means no clear call, values can overlap the other calls; inactive means in between.

This assay addresses Mitogen-activated protein kinase kinase kinase 2 (Homo sapiens) (UniProt Q9Y2U5). Nature of the assay: modulators of MEK5 binding to wildtype MEKK2, primary screen, biochemical, multiplex bead flow cytometry, Alexa488-MEK5 (AID 1531). Particulars: Alexa488-MEK5 binding to MEKK2 WT, at 10 µM, actives lie on both sides. On the technique in general: Flow cytometry measures light scatter and fluorescence of single cells or particles in a stream.
For `O=C(COc1ccc2ccc(=O)oc2c1)NCC(O)c1ccccc1` (stereo not given), the binding response (% of control) was 104%.

Take `Cc1ccc(-c2csc(NCCc3nc4cc(Cl)c(Cl)cc4n3CCOCCO)n2)cc1`: the binding response (% of control) is 105%.

As to `NS(=O)(=O)c1ccc(-c2ccc(/C=C3\SC(=O)NC3=O)o2)cc1`, the binding response (% of control) was 102%.

For the compound `c1ccc(CN2CCC(N=C3NN=C(c4ccc5c(c4)OCCO5)CS3)CC2)cc1`, the binding response (% of control) is 154% (active).

Take `COc1ccc(N=Cc2c(O)[nH]c3ccccc23)cc1OC`: the binding response (% of control) was 103%.

As for `CCOC(=O)C1(CCOc2ccccc2)CCN(Cc2cc(OC)c(O)cc2Cl)CC1`, the binding response (% of control) was 126%.

As for `O=C(c1ccco1)N1CCN(C(=S)Nc2cc(F)cc(F)c2)CC1`, the binding response (% of control) is 102%.

With `COc1ccc(CCOC(=O)CNC(=O)c2ccc(Cl)cc2Cl)cc1`, the binding response (% of control) was 86%.

On to `Cc1cc(C)cc(C(=O)NCCN2CCOCC2)c1`, for which the binding response (% of control) was 109%.

Turning to `C=CCOc1cccc(C2C(C(=O)c3ccc(C)o3)=C(O)C(=O)N2CCCn2ccnc2)c1` (stereo not given), the binding response (% of control) is 98%.

For `CC/S(CC1CC1(Cl)Cl)=N\S(=O)(=O)c1ccc(C)cc1` (stereo not given), the binding response (% of control) is 96%.

`CCc1ccc(S(=O)(=O)Nc2cc3c(cc2N2CCCCC2)n(C)c(=O)c(=O)n3C)cc1`: the binding response (% of control) was 101%.

Regarding `COc1ccc(-n2nnnc2SCC(=O)Nc2ccccc2)cc1`, the binding response (% of control) is 104%.

In the case of `O=C(O)CC/C(=C\c1cc2c(cc1Br)OCO2)c1nc2ccccc2s1`, the binding response (% of control) was 95%.

`N#CCc1c(C#N)c(N)nc(N2CCCC2)c1C#N`: the binding response (% of control) is 107%.

Consider `O=C(Nc1ccc(Cl)cc1)OCc1cc(-c2ccccc2)on1`, for which the binding response (% of control) is 112%.

`Cc1cc2cc(CNC(=O)c3cccs3)ccc2[nH]1`: the binding response (% of control) was 55% [inhibitor] (active).

With `COc1ccc(CCn2c(NN=C3CCCC3)nc3c2c(=O)[nH]c(=O)n3C)cc1`, the binding response (% of control) was 39% [inhibitor] (active).

`COc1cc2c(cc1OC)C(c1ccncc1)CC(=O)N2` (stereo not given): the binding response (% of control) was 117%.

Turning to `COc1ccccc1NC(=S)N1CCN(c2ccc(F)cc2)CC1`, the binding response (% of control) was 16% [inhibitor] (active).

On to `O=C(CC1SCCNC1=O)Nc1ccc(Cl)cc1` (stereo not given), for which the binding response (% of control) is 87%.

In the case of `CCC1=Nc2cc(C(=O)NCCCN3CCOCC3)ccc2Sc2ccc(Br)cc21`, the binding response (% of control) was 108%.

For `CC1CN(C(=O)CCC(=O)NCc2cccnc2)c2ccccc2O1` (stereo not given), the binding response (% of control) is 103%.

As to `CCC(C)C(=O)Nc1ccccc1N1CCN(c2ccc(F)cc2)CC1` (stereo not given), the binding response (% of control) was 101%.

Regarding `O=C(/C=C/c1ccc(OCc2c(F)cccc2Cl)cc1)N1CCOCC1`, the binding response (% of control) was 74%.

(Values after PubChem BioAssay AID1531 (NMMLSC, 2009).)
